Measurements from PubChem BioAssay AID720690 (Broad Institute, 2013).
Potency and affinity values are given separately. Values without a mark were called inactive.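 Rule for the calls: active = every repeat run showing a signal drop whose fitted half-maximal concentration is at most twice the top tested concentration; inconclusive = repeat runs disagree, or flat partial drop, or poor fit; inactive = the rest.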

experiment: HEK293T cytotoxicity, dose response, cytotoxicity control for miR-122 modulator project, cell-based, activator set, cherry-pick (AID 720690); conditions: HEK293T viability, CellTiter-Glo luminescence, 48 h; series mostly up to 26 µM; activity change, negative = cytotoxicity: at the top concentration;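 note: 0% = neutral control wells and -100% = MG132 cytotoxic control wells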

| SMILES | activity change, negative = cytotoxicity |
| --- | --- |
| CN1C[C@H]2[C@@H](c3ccccc31)[C@@H](CO)N2C(=O)C1CCOCC1 | 3.96% |
| COc1ccc(C(=O)C2CCCN(Cc3cccn3-c3ccccn3)C2)c(OC)c1 (configuration not stated) | -32.3% |
| CN1C(=O)c2cc(NC(=O)Nc3ccc(Cl)cc3)ccc2OC[C@@H]2O[C@@H](CC(=O)NCCN3CCCCC3)CC[C@H]21 | -1.75% |
| CC(C)C#Cc1ccc2c(c1)O[C@H](CN(C)C(=O)Nc1ccccc1)[C@H](C)CN([C@@H](C)CO)S2(=O)=O | -13% |
| Cc1[nH]c(=O)c(C#N)cc1-c1ccccc1 | -8.29% |
| Cc1cc2[nH]c3c4ccccc4nc(C)c3c2cc1C | -37.8% [at 12 µM] |
| CO[C@H]1CN(C)C(=O)c2cc(NC(=O)C3CC3)ccc2OC[C@H](C)N(CCc2ccccc2)C[C@H]1C | -3.16% |
| CN1C(=O)c2cc(NC(=O)c3cccc(F)c3)ccc2OC[C@@H]2O[C@@H](CC(=O)O)CC[C@@H]21 | -6.33% [at 23.5 µM] |
| Cc1ccc(-c2ccc3c(c2)O[C@H](CN(C)C(=O)CC2CC2)[C@H](C)CN([C@H](C)CO)S3(=O)=O)cc1 | -25.1% |
| CCNC(=O)C[C@@H]1CC[C@@H]2[C@H](COc3ccc(NC(=O)Nc4cccc(Cl)c4)cc3C(=O)N2C)O1 | -1.23% |
| COc1ccc2[nH]c(=O)c(COC(=O)c3ccco3)cc2c1 | -0.84% |
| COC(=O)C[C@H]1CC[C@@H]2[C@@H](COc3ccc(NC(=O)Nc4cccc(F)c4)cc3C(=O)N2C)O1 | -5.97% |
| C/C=C/c1ccc([C@@H]2[C@@H](CO)N(C(C)=O)[C@H]2CN(C(=O)COC)C(C)C)cc1 | -1.5% |
| CCOc1cc(C(=O)NC(C)COC)cc(OCC)c1OCC (configuration not stated) | 0.828% |
| CC(=O)Nc1ccc2c(c1)C(=O)N(C)[C@H]1CC[C@@H](CC(=O)NCc3ccc4c(c3)OCO4)O[C@@H]1CO2 | -3.39% [at 23.5 µM] |
| COc1ccc(C(O)(CC(C)C)C(CN2CCOCC2)c2ccccc2)cc1 (configuration not stated) | -7.43% |
| CCN(C[C@@H]1[C@@H](c2ccccc2)[C@@H](CO)N1S(C)(=O)=O)C(=O)C1CC1 | 6.32% |
| C[C@@H]1CN([C@@H](C)CO)S(=O)(=O)c2ccc(/C=C/c3ccccc3)cc2O[C@@H]1CN(C)C(=O)c1cccnc1 | -12.1% |
| O=C(c1ccc(CNc2c(NC3CCCCC3)c(=O)c2=O)cc1)N1CCc2ccccc21 | 6.16% |
| CN1C(=O)c2cc(NC(=O)c3cccs3)ccc2OC[C@@H]2O[C@H](CC(=O)NCC(F)(F)F)CC[C@H]21 | -2.83% |
| COc1ccc(OC)c(Nc2cc(C)nc3ccc(C)cc23)c1 | -11.7% |
| CCOC(=O)CSc1nnnn1-c1cccc2ccccc12 | 1.77% |
| CN(Cc1ccccc1)C(=O)COC(=O)c1ccccc1Nc1ccccc1 | -0.674% |
| COc1ccc(CCNC(=O)c2c(C)cc(=O)oc2C)cc1OC | -25.6% |
| CCCC(=O)Nc1ccc2c(c1)C(=O)N(C)[C@@H]1CC[C@H](CC(=O)NCCN3CCCCC3)O[C@H]1CO2 | -17.2% |
| CN(C)CCCNC(=O)C[C@@H]1CC[C@@H]2[C@@H](COc3ccc(NC(=O)NC4CCCC4)cc3C(=O)N2C)O1 | 11.1% [at 23.5 µM] |
| O=c1c2cc(N3CCOCC3)ccc2[nH]c(=S)n1CCCN1CCCC1 | 30.1% |
